# Measured values published in article PMC12548414.
# The campaign covered roughly 1,600 compounds. About 20 (1%) showed an effect of 50% or more. The sample as a whole holds a higher share of strong results than the screen did.
# System: T1, E. coli pLC1021 (luc-trpAt trans-translation reporter)
# T1 construct: pLC1021 luc-trpAt reporter strain
# Parameters: species or system Escherichia coli pLC1021; luc-trpAt non-stop luciferase reporter; luminescence rises when trans-translation is inhibited; normalized to KKL-35 and DMSO
# Conditions: reporter signal, KKL-35 = 100%; rise means trans-translation inhibition; 2 h, 20 µM
# Method: The luciferase screen was performed as previously described ([16]). […] 48 µL of cells was transferred to white 96-well plates, and 2 µL DMSO or 20 µM compound, or 20 µM KKL-35 was added. Plates were sealed with adhesive film, vortexed gently to mix, and incubated at room temperature for 2 h. 50 µL Bright-Glo reagent (Promega, Madison, WI) was added to each well, and the plates were sealed with adhesive film, vortexed vigorously, and incubated for an additional 10 min at room temperature. Luminescence was measured at 560 nm using a SpectraMax i3 microplate reader and readings for each plate were normalized to the average of three KKL-35-treated wells (positive control) and three DMSO-treated wells (negative control) within the plate to correct for plate-to-plate and day-to-day variations. Results from at least two biological repeats were averaged, and GraphPad Prism was used to plot the data. We screened a library of 1,601 anti-tubercular small molecules for their ability to inhibit trans-translation using a luciferase reporter in Escherichia coli. In this luc-trpAt reporter, the firefly luciferase gene has a trpA transcriptional terminator before the stop codon, such that luciferase is translated from a non-stop mRNA ([16]). When trans-translation is active, the luciferase will be tagged and degraded, but when trans-translation is inhibited, active luciferase will accumulate, resulting in a luminescent signal when luciferin is added. Luciferase activity was measured after growth in the presence of compounds from the library at 20 µM, using the known trans-translation inhibitor KKL-35 as a positive control (Fig. 1A) ([16], [17]). Compounds with activity one standard deviation above the median were scored as positive (Fig. S1 and Table S1).
row,SMILES,% activation [%]
1,O=C(Nc1nc(-c2ccccn2)cs1)c1ncc(Cl)c(Cl)c1Cl [KKL-0390],10
2,Clc1ccc(OCCCCCn2ccnc2)c(Cl)c1 [KKL-0421],0
3,NC1CCc2nc(-c3cccnc3)nc(Nc3cccc(C(F)(F)F)c3)c2C1 (centres unmarked) [KKL-0530],124
4,Cc1nc(-c2ccccc2Br)cc([C@H]2CN3CC[C@H]2C[C@@H]3CNC(=O)c2ccc(C(C)(C)C)cc2)n1 [KKL-1598],0
5,O=C(Nc1ccc(Cl)cc1C(F)(F)F)c1ccc([N+](=O)[O-])o1 [KKL-0712],0
6,NC1CCc2nc(-c3ccncc3)nc(Nc3ccc(C(F)(F)F)cc3)c2C1 (centres unmarked) [KKL-0539],620
7,Clc1cc(Br)ccc1OCCCCn1ccnc1 [KKL-1286],0
8,CCOC(=O)c1cnc(-n2nc(C)cc2C)nc1Nc1ccc(N(C)C)cc1 [KKL-0889],0
9,CN(C)c1ccc(N=Nc2nc3ccccc3n2C)cc1 [KKL-1056],0
10,CC(C)(C)C(=O)CC1(O)Oc2ccccc2N=C1C=C(O)C(C)(C)C (centres unmarked) [KKL-1740],6
11,FC(F)(F)c1nnc2ccc(Sc3nnc(-c4ccco4)o3)nn12 [KKL-1754],1
12,CN(CCn1ccnc1)Cc1cn(Cc2ccccc2)nc1-c1cc2ccccc2o1 [KKL-0649],0
13,CCC(NC(=O)c1cnc(C(C)(C)C)nc1)c1ccc(F)cc1 (centres unmarked) [KKL-0932],5
14,CN(CC1Cc2ccccc2CN1C)C(=O)c1cc(COc2cncc(Cl)c2)on1 (centres unmarked) [KKL-1186],0
15,Clc1ccc(Nc2nc(-c3ccccn3)cs2)nc1 [KKL-1793],0
16,O=C(c1ccc(Cl)cc1)c1ccc(CSc2nnc(-c3ccccc3)o2)o1 [KKL-1212],0
17,CCOC(=O)c1ccc(NC(S)=Nc2ccc(Oc3ccccc3)cc2)cc1 [KKL-1317],0
18,COc1ccc(N=c2cc(-c3ccc(O)cc3)oc3ccccc23)cc1 [KKL-0846],0
19,O=C(Nc1ccc2c(c1)CN(C(=O)/C=C/c1cccs1)CC2)c1ccncc1 [KKL-0616],0
20,c1ccc(CCNc2ccnc3cc4ccccc4cc23)cc1 [KKL-1051],0
21,COc1ccccc1N1C(=O)c2cccc3cc([N+](=O)[O-])cc(c23)C1=O [KKL-1508],0
22,Oc1ccc(Br)c2cccnc12 [KKL-0093],371

row,SMILES,% activation [%]
1,Oc1cccc2ccc(/C=C/c3cccc(F)c3)nc12 [KKL-1464],18
2,N#CCc1ccc(NC(=O)/C=C/c2ccc([N+](=O)[O-])o2)cc1 [KKL-1204],0
3,Cc1ccc(C(=O)NC(=S)Nc2ccc(S(=O)(=O)NC(C)C)cc2)cc1Br [KKL-0593],0
4,CCCCCn1c(=O)c(C(=O)Nc2nc3ccccc3[nH]2)c(O)c2ccccc21 [KKL-1004],7
5,CC(C)(C)c1ccc(C(=O)NC(=S)Nc2ccc(C(=O)O)cc2)cc1 [KKL-1314],0
6,COc1cccc(-c2cc(CC3(O)CCN(Cc4[nH]c5ccc(C)cc5c4C)CC3)on2)c1 [KKL-0315],0
7,COc1ccc(CCN=C(S)N2CCN(C/C=C/c3ccccc3)CC2)cc1OC [KKL-1528],2
8,Oc1c(CN2CCc3ccccc3C2)cc(Cl)c2cccnc12 [KKL-0391],42
9,CSc1ccc(-c2nnc(NC(=O)c3ccc(Cl)s3)o2)cc1 [KKL-1706],50
10,Cc1ccc2[nH]c(C3CCCNC3)c(-c3ccncc3)c2c1 (centres unmarked) [KKL-1820],14
11,O=C(C=Cc1ccco1)N1CCN(Cc2ccc3c(c2)OCO3)CC1 [KKL-1821],0
12,CCc1ccc(CCC(=O)Nc2ccc(C)cc2)o1 [KKL-1248],0
13,N#Cc1cc2c(ccc3ccccc32)oc1=O [KKL-1386],0
14,CN1CCN(c2cc(-c3ccc(F)cc3)nc(-c3ccncc3)n2)CC1 [KKL-1844],0
15,FC(F)(F)c1cccc(-n2cc(-c3ccccc3)c3c(NCc4cccnc4)ncnc32)c1 [KKL-1573],0
16,Cc1ccc(NC(=O)C(Cl)Cl)cc1[N+](=O)[O-] [KKL-1373],4
17,CC(C)(C)c1cc(Cl)ccc1OCCCCn1ccnc1 [KKL-1305],5
18,Cc1cc(CN2CCC(O)(c3ccccc3)C2)ccc1N1CCCC1 (centres unmarked) [KKL-0330],0
19,Nc1cccnc1Nc1ccc(Cl)cc1 [KKL-1858],0
20,COc1ccc(O)c(CN2CCCC(N3CCN(c4cccc(C(F)(F)F)c4)CC3)C2)c1 (centres unmarked) [KKL-0660],1
21,CCOC(=O)c1c(NC(=O)COc2ccc(C(C)C)cc2)sc2c1CCC2 [KKL-1530],0
22,CN(C)S(=O)(=O)c1ccc(C(=O)Nc2nnc(-c3ccc(Cl)s3)o2)cc1 [KKL-1747],1
